The whole screen tested about 5,500 compounds, of which about 2,000 (36%) were called active. Not shown: some 18% with an inconclusive outcome. Cut-off read from the data, not from the text of the source: active = normalized growth mostly below about 0.91 (no sharp cut-off); inconclusive = no clear call, values can overlap the other calls; inactive = mostly above about 0.92. The list shows a part of the results.
Assay: chemical genetic growth profiling, strain panel (AID 1159580);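 note: tested at 20 µM; growth read once vehicle control cultures reached saturation at 30 °C; 1 = growth at the plate median or of vehicle wells; lower values mean less growth of the strain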
Details: growth OD

Measured: normalized growth

CCOC(=O)[C@H](CCc1ccccc1)N[C@H]1CCc2ccccc2N(CC(=O)O)C1=O
inactive: S. cerevisiae deletion strains, locus YJR075W, strain HOC1, stronger effect = lower value 0.994 | S. cerevisiae deletion strains, locus YKL009W, strain mrt4, stronger effect = lower value 1 | S. cerevisiae deletion strains, locus YKL068W, stronger effect = lower value 0.973 | S. cerevisiae deletion strains, locus YKL085W, strain MDH1 (second series), stronger effect = lower value 0.967 | S. cerevisiae deletion strains, locus YKL085W, strain MDH1, stronger effect = lower value 0.967 | S. cerevisiae deletion strains, locus YKL160W, strain elf1, stronger effect = lower value 0.993 | S. cerevisiae deletion strains, locus YKL190W, strain CNB1, stronger effect = lower value 0.989 | S. cerevisiae deletion strains, locus YKR001C, strain vps1, stronger effect = lower value 0.983 | S. cerevisiae deletion strains, locus YKR026C, strain gcn3, stronger effect = lower value 0.979 | S. cerevisiae deletion strains, locus YKR091W, strain srl3, stronger effect = lower value 0.989 | S. cerevisiae deletion strains, locus YLL001W, strain dnm1, stronger effect = lower value 0.983 | S. cerevisiae deletion strains, locus YLL026W, stronger effect = lower value 0.989 | S. cerevisiae deletion strains, locus YLL041C, strain sdh2, stronger effect = lower value 0.986 | S. cerevisiae deletion strains, locus YLR027C, strain aat2, stronger effect = lower value 0.982 | S. cerevisiae deletion strains, locus YLR039C, strain RIC1, stronger effect = lower value 1.02 | S. cerevisiae deletion strains, locus YLR058C, strain SHM2, stronger effect = lower value 0.999 | S. cerevisiae deletion strains, locus YLR102C, strain apc9, stronger effect = lower value 0.972 | S. cerevisiae deletion strains, locus YLR113W, strain HOG1, stronger effect = lower value 1.01 | S. cerevisiae deletion strains, locus YLR221C, strain rsa3, stronger effect = lower value 0.983 | S. cerevisiae deletion strains, locus YLR258W, strain gsy2, stronger effect = lower value 0.983 | S. cerevisiae deletion strains, locus YLR262C, strain YPT6 (second series), stronger effect = lower value 0.97 | S. cerevisiae deletion strains, locus YLR262C, strain YPT6, stronger effect = lower value 0.955 | S. cerevisiae deletion strains, locus YLR268W, strain sec22, stronger effect = lower value 0.98 | S. cerevisiae deletion strains, locus YLR320W, strain mms22, stronger effect = lower value 0.966 | S. cerevisiae deletion strains, locus YLR330W, strain CHS5, stronger effect = lower value 0.986 | S. cerevisiae deletion strains, locus YLR342W, strain FKS1 (second series), stronger effect = lower value 1.05 | S. cerevisiae deletion strains, locus YLR342W, strain FKS1, stronger effect = lower value 0.956 | S. cerevisiae deletion strains, locus YLR357W, strain rsc2, stronger effect = lower value 0.912 | S. cerevisiae deletion strains, locus YLR370C, strain arc18, stronger effect = lower value 0.988 | S. cerevisiae deletion strains, locus YLR371W, strain rom2, stronger effect = lower value 0.969 | S. cerevisiae deletion strains, locus YLR384C, strain iki3, stronger effect = lower value 0.986 | S. cerevisiae deletion strains, locus YLR418C, strain cdc73, stronger effect = lower value 0.953 | S. cerevisiae deletion strains, locus YML016C, strain PPZ1, stronger effect = lower value 0.98 | S. cerevisiae deletion strains, locus YML032C, strain rad52, stronger effect = lower value 0.984 | S. cerevisiae deletion strains, locus YML120C, strain ndi1, stronger effect = lower value 0.975 | S. cerevisiae deletion strains, locus YML124C, strain tub3, stronger effect = lower value 0.971 | S. cerevisiae deletion strains, locus YMR058W, strain fet3, stronger effect = lower value 0.988 | S. cerevisiae deletion strains, locus YMR078C, strain ctf18, stronger effect = lower value 0.978 | S. cerevisiae deletion strains, locus YMR125W, strain sto1, stronger effect = lower value 0.996 | S. cerevisiae deletion strains, locus YMR129W, stronger effect = lower value 0.991 | S. cerevisiae deletion strains, locus YMR205C, strain PFK2, stronger effect = lower value 0.974 | S. cerevisiae deletion strains, locus YMR223W, strain ubp8, stronger effect = lower value 0.993 | S. cerevisiae deletion strains, locus YMR231W, strain pep5, stronger effect = lower value 0.986 | S. cerevisiae deletion strains, locus YMR263W, strain SAP30, stronger effect = lower value 0.993 | S. cerevisiae deletion strains, locus YMR307W, strain GAS1, stronger effect = lower value 0.939 | S. cerevisiae deletion strains, locus YNL067W, strain RPL9B, stronger effect = lower value 0.996 | S. cerevisiae deletion strains, locus YNL071W, strain lat1, stronger effect = lower value 0.989 | S. cerevisiae deletion strains, locus YNL128W, strain TEP1, stronger effect = lower value 0.984 | S. cerevisiae deletion strains, locus YNL153C, strain GIM3, stronger effect = lower value 0.988 | S. cerevisiae deletion strains, locus YNL183C, strain NPR1, stronger effect = lower value 0.959 | S. cerevisiae deletion strains, locus YNL209W, strain ssb2, stronger effect = lower value 0.98 | S. cerevisiae deletion strains, locus YNL233W, strain BNI4, stronger effect = lower value 0.99 | S. cerevisiae deletion strains, locus YNL248C, strain rpa49, stronger effect = lower value 0.98 | S. cerevisiae deletion strains, locus YNL250W, strain rad50, stronger effect = lower value 0.963 | S. cerevisiae deletion strains, locus YNL271C, strain bni1, stronger effect = lower value 0.959 | S. cerevisiae deletion strains, locus YNL298W, strain CLA4, stronger effect = lower value 0.968 | S. cerevisiae deletion strains, locus YNL307C, strain MCK1, stronger effect = lower value 0.986 | S. cerevisiae deletion strains, locus YNL322C, strain KRE1 (second series), stronger effect = lower value 0.967 | S. cerevisiae deletion strains, locus YNL322C, strain KRE1, stronger effect = lower value 0.98 | S. cerevisiae deletion strains, locus YNR049C, strain mso1, stronger effect = lower value 0.994 | S. cerevisiae deletion strains, locus YNR052C, strain pop2, stronger effect = lower value 0.977 | S. cerevisiae deletion strains, locus YOL006C, strain TOP1, stronger effect = lower value 1.08 | S. cerevisiae deletion strains, locus YOL012C, strain htz1 1.02 | S. cerevisiae deletion strains, locus YOL147C, strain pex11, stronger effect = lower value 0.975 | S. cerevisiae deletion strains, locus YOR001W, strain rrp6, stronger effect = lower value 0.989 | S. cerevisiae deletion strains, locus YOR061W, strain CKA2, stronger effect = lower value 0.983 | S. cerevisiae deletion strains, locus YOR069W, strain VPS5, stronger effect = lower value 0.99 | S. cerevisiae deletion strains, locus YOR070C, strain gyp1, stronger effect = lower value 0.982 | S. cerevisiae deletion strains, locus YOR080W, strain dia2, stronger effect = lower value 0.973 | S. cerevisiae deletion strains, locus YOR083W, strain WHI5, stronger effect = lower value 0.982 | S. cerevisiae deletion strains, locus YOR106W, strain vam3, stronger effect = lower value 0.984 | S. cerevisiae deletion strains, locus YOR136W, strain idh2, stronger effect = lower value 0.974 | S. cerevisiae deletion strains, locus YOR144C, strain elg1, stronger effect = lower value 0.965 | S. cerevisiae deletion strains, locus YOR184W, strain ser1, stronger effect = lower value 0.981 | S. cerevisiae deletion strains, locus YOR231W, strain MKK1, stronger effect = lower value 0.976 | S. cerevisiae deletion strains, locus YOR265W, strain rbl2, stronger effect = lower value 0.987 | S. cerevisiae deletion strains, locus YOR270C, strain vph1, stronger effect = lower value 1.04 | S. cerevisiae deletion strains, locus YOR290C, strain snf2, stronger effect = lower value 0.993 | S. cerevisiae deletion strains, locus YOR316C, strain cot1, stronger effect = lower value 0.959 | S. cerevisiae deletion strains, locus YPL051W, strain arl3, stronger effect = lower value 0.978 | S. cerevisiae deletion strains, locus YPL055C, strain LGE1, stronger effect = lower value 1.02 | S. cerevisiae deletion strains, locus YPL078C, strain atp4, stronger effect = lower value 0.984 | S. cerevisiae deletion strains, locus YPL106C, strain sse1, stronger effect = lower value 0.963 | S. cerevisiae deletion strains, locus YPL240C, strain hsp82, stronger effect = lower value 0.979 | S. cerevisiae deletion strains, locus YPL241C, strain CIN2, stronger effect = lower value 0.983 | S. cerevisiae deletion strains, locus YPL256C, strain CLN2, stronger effect = lower value 0.965 | S. cerevisiae deletion strains, locus YPR119W, strain clb2, stronger effect = lower value 0.971 | S. cerevisiae deletion strains, locus YPR141C, strain kar3, stronger effect = lower value 0.948 | S. cerevisiae deletion strains, locus YPR163C, strain tif3, stronger effect = lower value 0.968 | S. cerevisiae deletion strains, locus YPR167C, strain met16, stronger effect = lower value 0.978 | S. cerevisiae deletion strains, strain wtn01, stronger effect = lower value 0.973 | S. cerevisiae strains, strain wild type, stronger effect = lower value 0.98
